# Measured values as given in the supplement of paper PMC4466140.
# Legend:
# Experiment in all cases: SPOT peptide array binding signal intensity (averaged, normalized) (arbitrary units (background-subtracted, floor 0; scale differs between SH3 domains)); higher = stronger binding of the SH3 domain to the peptide
# [1] = target: AgAbp1
# Protocol: (§1)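 GST-tagged SH3 domains from S. cerevisiae (Sc), A. gossypii (Ag), C. albicans (Ca) and S. pombe (Sp) were incubated at 10 ug/ml overnight at 4 C on cellulose SPOT membranes carrying 292 synthetic 15-mer peptides mined from the S. cerevisiae proteome (cysteines replaced by serines). Binding was detected with anti-GST antibody, HRP secondary and chemiluminescence, quantified with Genespotter, and reported as normalized spot intensities averaged over biological replicates.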
# [2] = target: AgBbc1
# Protocol: as §1
# [3] = target: AgBem1-D1
# Protocol: as §1
# [4] = target: AgBzz1-D1
# Protocol: as §1
# [5] = target: AgBzz1-D2
# Protocol: as §1
# [6] = target: AgCyk3
# Protocol: as §1
# [7] = target: AgFus1
# Protocol: as §1
# [8] = target: AgHof1
# Protocol: as §1
# [9] = target: AgHse1
# Protocol: as §1
# [10] = target: AgLsb1
# Protocol: as §1
# [11] = target: AgLsb4
# Protocol: as §1
# [12] = target: AgMyo5
# Protocol: as §1
# [13] = target: AgNbp2
# Protocol: as §1
# [14] = target: AgRvs167
# Protocol: as §1
# [15] = target: AgSho1
# Protocol: as §1
# [16] = target: AgSla1-D1-D2
# Protocol: as §1
# [17] = target: AgSla1-D3
# Protocol: as §1
# [18] = target: CaAbp1-D1
# Protocol: as §1
# [19] = target: CaAbp1-D2
# Protocol: as §1
# [20] = target: CaBbc1
# Protocol: as §1
# [21] = target: CaBem1-D1
# Protocol: as §1
# [22] = target: CaBzz1-D1
# Protocol: as §1
# [23] = target: CaBzz1-D2
# Protocol: as §1
# [24] = target: CaCyk3
# Protocol: as §1
# [25] = target: CaFus1
# Protocol: as §1
# [26] = target: CaHof1
# Protocol: as §1
# [27] = target: CaHse1
# Protocol: as §1
# [28] = target: CaLsb1
# Protocol: as §1
# [29] = target: CaLsb4
# Protocol: as §1
# [30] = target: CaMyo5
# Protocol: as §1
# [31] = target: CaNbp2
# Protocol: as §1
# [32] = target: CaRvs167
# Protocol: as §1
# [33] = target: CaRvs167-3
# Protocol: as §1
# [34] = target: CaSho1
# Protocol: as §1
# [35] = target: CaSla1-D1-D2
# Protocol: as §1
# [36] = target: CaSla1-D3
# Protocol: as §1
# [37] = target: ScAbp1
# Protocol: as §1
# [38] = target: ScBbc1
# Protocol: as §1
# [39] = target: ScBem1-D1
# Protocol: as §1
# [40] = target: ScBzz1-D1
# Protocol: as §1
# [41] = target: ScBzz1-D2
# Protocol: as §1
# [42] = target: ScCyk3
# Protocol: as §1
# [43] = target: ScFus1
# Protocol: as §1
# [44] = target: ScHof1
# Protocol: as §1
# [45] = target: ScHse1
# Protocol: as §1
# [46] = target: ScLsb1
# Protocol: as §1
# [47] = target: ScLsb2
# Protocol: as §1
# [48] = target: ScLsb3
# Protocol: as §1
# [49] = target: ScLsb4
# Protocol: as §1
# [50] = target: ScMyo3
# Protocol: as §1
# [51] = target: ScMyo5
# Protocol: as §1
# [52] = target: ScNbp2
# Protocol: as §1
# [53] = target: ScPex13
# Protocol: as §1
# [54] = target: ScRvs167
# Protocol: as §1
# [55] = target: ScSho1
# Protocol: as §1
# [56] = target: ScSla1-D1-D2
# Protocol: as §1
# [57] = target: ScSla1-D3
# Protocol: as §1
# [58] = target: SpAbp1-D1
# Protocol: as §1
# [59] = target: SpBbc1
# Protocol: as §1
# [60] = target: SpBzz1-D1
# Protocol: as §1
# [61] = target: SpBzz1-D2
# Protocol: as §1
# [62] = target: SpCyk3
# Protocol: as §1
# [63] = target: SpHof1
# Protocol: as §1
# [64] = target: SpHof1-2
# Protocol: as §1
# [65] = target: SpHof1-3
# Protocol: as §1
# [66] = target: SpHse1
# Protocol: as §1
# [67] = target: SpLsb1
# Protocol: as §1
# [68] = target: SpLsb4
# Protocol: as §1
# [69] = target: SpMyo1
# Protocol: as §1
# [70] = target: SpNbp2
# Protocol: as §1
# [71] = target: SpPex13
# Protocol: as §1
# [72] = target: SpRvs167
# Protocol: as §1
# [73] = target: SpSla1-D1-D2
# Protocol: as §1
# [74] = target: SpSla1-D3
# Protocol: as §1
binder,measurement,setting,value
LLIRWLILMPLVGSR,SPOT peptide array binding signal intensity,[1],19.5
same,SPOT peptide array binding signal intensity,[2],29.5
same,SPOT peptide array binding signal intensity,[3],284
same,SPOT peptide array binding signal intensity,[4],39
same,SPOT peptide array binding signal intensity,[5],62
same,SPOT peptide array binding signal intensity,[6],24.5
same,SPOT peptide array binding signal intensity,[7],3190
same,SPOT peptide array binding signal intensity,[8],53
same,SPOT peptide array binding signal intensity,[9],2550
same,SPOT peptide array binding signal intensity,[10],2.5
same,SPOT peptide array binding signal intensity,[11],1800
same,SPOT peptide array binding signal intensity,[12],4.5
same,SPOT peptide array binding signal intensity,[13],722
same,SPOT peptide array binding signal intensity,[14],26.5
same,SPOT peptide array binding signal intensity,[15],1270
same,SPOT peptide array binding signal intensity,[16],41
same,SPOT peptide array binding signal intensity,[17],5
same,SPOT peptide array binding signal intensity,[18],334
same,SPOT peptide array binding signal intensity,[19],321
same,SPOT peptide array binding signal intensity,[20],68
same,SPOT peptide array binding signal intensity,[21],125
same,SPOT peptide array binding signal intensity,[22],222
same,SPOT peptide array binding signal intensity,[23],109
same,SPOT peptide array binding signal intensity,[24],48
same,SPOT peptide array binding signal intensity,[25],5090
same,SPOT peptide array binding signal intensity,[26],1.25
same,SPOT peptide array binding signal intensity,[27],875
same,SPOT peptide array binding signal intensity,[28],26.5
same,SPOT peptide array binding signal intensity,[29],191
same,SPOT peptide array binding signal intensity,[30],40
NRPAIRIPSLKKPAL,SPOT peptide array binding signal intensity,[1],20
same,SPOT peptide array binding signal intensity,[2],12.5
same,SPOT peptide array binding signal intensity,[3],54.5
same,SPOT peptide array binding signal intensity,[4],16
same,SPOT peptide array binding signal intensity,[5],7
same,SPOT peptide array binding signal intensity,[6],2
same,SPOT peptide array binding signal intensity,[7],226
same,SPOT peptide array binding signal intensity,[8],111
same,SPOT peptide array binding signal intensity,[9],800
same,SPOT peptide array binding signal intensity,[10],361
same,SPOT peptide array binding signal intensity,[11],18.5
same,SPOT peptide array binding signal intensity,[12],0.5
same,SPOT peptide array binding signal intensity,[13],114
same,SPOT peptide array binding signal intensity,[14],1.33
same,SPOT peptide array binding signal intensity,[15],21.5
same,SPOT peptide array binding signal intensity,[16],24
same,SPOT peptide array binding signal intensity,[17],5.5
same,SPOT peptide array binding signal intensity,[18],191
same,SPOT peptide array binding signal intensity,[19],44
same,SPOT peptide array binding signal intensity,[20],122
same,SPOT peptide array binding signal intensity,[21],41
same,SPOT peptide array binding signal intensity,[22],25.5
same,SPOT peptide array binding signal intensity,[23],21.8
same,SPOT peptide array binding signal intensity,[24],7
same,SPOT peptide array binding signal intensity,[25],765
same,SPOT peptide array binding signal intensity,[26],≤ 0
same,SPOT peptide array binding signal intensity,[27],27
same,SPOT peptide array binding signal intensity,[28],2.5
same,SPOT peptide array binding signal intensity,[29],10.5
same,SPOT peptide array binding signal intensity,[30],2.75
same,SPOT peptide array binding signal intensity,[31],270
same,SPOT peptide array binding signal intensity,[32],33.3
same,SPOT peptide array binding signal intensity,[33],23
same,SPOT peptide array binding signal intensity,[34],218
same,SPOT peptide array binding signal intensity,[35],4.5
same,SPOT peptide array binding signal intensity,[36],0.75
same,SPOT peptide array binding signal intensity,[37],53.5
same,SPOT peptide array binding signal intensity,[38],9.25
same,SPOT peptide array binding signal intensity,[39],19
same,SPOT peptide array binding signal intensity,[40],31.5
same,SPOT peptide array binding signal intensity,[41],12.5
same,SPOT peptide array binding signal intensity,[42],20
same,SPOT peptide array binding signal intensity,[43],243
same,SPOT peptide array binding signal intensity,[44],≤ 0
same,SPOT peptide array binding signal intensity,[45],2200
same,SPOT peptide array binding signal intensity,[46],118
same,SPOT peptide array binding signal intensity,[47],12.5
same,SPOT peptide array binding signal intensity,[48],40
same,SPOT peptide array binding signal intensity,[49],10
same,SPOT peptide array binding signal intensity,[50],1
same,SPOT peptide array binding signal intensity,[51],≤ 0
same,SPOT peptide array binding signal intensity,[52],169
same,SPOT peptide array binding signal intensity,[53],23.8
same,SPOT peptide array binding signal intensity,[54],39.8
same,SPOT peptide array binding signal intensity,[55],412
same,SPOT peptide array binding signal intensity,[56],167
same,SPOT peptide array binding signal intensity,[57],4
same,SPOT peptide array binding signal intensity,[58],135
same,SPOT peptide array binding signal intensity,[59],3.75
same,SPOT peptide array binding signal intensity,[60],92
same,SPOT peptide array binding signal intensity,[61],≤ 0
same,SPOT peptide array binding signal intensity,[62],5
same,SPOT peptide array binding signal intensity,[63],66.5
same,SPOT peptide array binding signal intensity,[64],1.5
same,SPOT peptide array binding signal intensity,[65],850
same,SPOT peptide array binding signal intensity,[66],664
same,SPOT peptide array binding signal intensity,[67],43.5
same,SPOT peptide array binding signal intensity,[68],27.5
same,SPOT peptide array binding signal intensity,[69],≤ 0
same,SPOT peptide array binding signal intensity,[70],104
same,SPOT peptide array binding signal intensity,[71],3
same,SPOT peptide array binding signal intensity,[72],13.3
same,SPOT peptide array binding signal intensity,[73],≤ 0
same,SPOT peptide array binding signal intensity,[74],≤ 0
